# “And” between values parts separate entries of the source, which are not always exact repeats. Equal values may be shown once. Inconclusive results are not listed. A call without a number means that no potency is given here. Some structures have more than one record in an assay (separate samples or runs), and their calls can disagree. The source made the active and inactive calls. The call rests on the fitted dose curve; in most records, active means well fitted inhibition curve with a large enough effect; inconclusive means small, poorly fitted or top-dose-only effect; inactive means no such curve, though single readings can be large or run the other way.
# Target: Cytochrome P450 3A4 (Homo sapiens) (UniProt P08684)
# Sequence (P08684 whole entry, looked up): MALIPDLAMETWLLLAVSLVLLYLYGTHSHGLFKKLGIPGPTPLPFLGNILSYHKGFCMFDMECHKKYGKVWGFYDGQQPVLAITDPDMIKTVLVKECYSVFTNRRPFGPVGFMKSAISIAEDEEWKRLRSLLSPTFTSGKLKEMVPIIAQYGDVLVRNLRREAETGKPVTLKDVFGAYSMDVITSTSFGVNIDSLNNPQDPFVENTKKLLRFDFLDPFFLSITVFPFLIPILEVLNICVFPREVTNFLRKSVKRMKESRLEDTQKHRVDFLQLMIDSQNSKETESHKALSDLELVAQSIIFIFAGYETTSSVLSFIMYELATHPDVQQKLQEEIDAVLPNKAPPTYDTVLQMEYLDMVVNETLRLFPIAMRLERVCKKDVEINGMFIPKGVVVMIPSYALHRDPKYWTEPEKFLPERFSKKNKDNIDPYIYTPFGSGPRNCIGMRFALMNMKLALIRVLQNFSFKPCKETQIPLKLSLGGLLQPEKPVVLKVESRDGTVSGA
# Assay: qHTS Assay for Inhibitors and Substrates of Cytochrome P450 3A4 (AID 884); further: nearly all actives have a fitted effect of over 50% in size
# Conditions: recombinant CYP3A4, Luciferin-PPXE luminescence; series mostly up to 57.1 µM
# Method: NIH Molecular Libraries Screening Centers Network [MLSCN]
# NIH Chemical Genomics Center [NCGC]
# The P450 gene superfamily is involved in the metabolism and clearance of xenobiotics. This assay used human CYP3A4 to measure the dealkylation of luciferin-6' phenylpiperazinylyl (Luciferin-PPXE; […]) to luciferin. The luciferin is then measured by luminescence after the addition of a luciferase detection reagent. Luciferin-PPXE concentration in the assay was equal to its KM for CYP3A4. Inhibitors and some substrates limit the production of luciferin, and decrease measured luminescence.
# NCGC Assay Protocol Summary:
# Two uL of enzyme and substrate mix (final concentrations: 20nM CYP3A4, 25uM Luciferin-PPXE, 200mM KPO4) were dispensed into a white, solid bottom 1536-well microtiter plate. 23nL of compound was transferred by a pin tool. The plate was incubated at RT for 10 min. Two uL of an NADPH regeneration solution (Promega supplied reagent) was dispensed and the reaction was allowed to continue for 60 min at RT. Then the reaction was stopped by reconstituted luciferin detection buffer. After another 20 min of incubation the plate was read on the ViewLux (Perkin Elmer) at 60 sec exposure and 2x2 binning. This protocol was carried out with Promega-Glo reagents and further information can be found at http://www.promega.com/tbs/tb325/tb325.pdf. Data were normalized to the to AC100 inhibition (57 uM ketoconazole).
# Keywords: P450, CYP3A4, Luciferase, MLSMR, MLSCN, NIH Roadmap, qHTS, NCGC
# Potency means the concentration at half of the fitted maximal effect.
row,Structure (SMILES),Potency
1,COC1C(O)C(C)O[C@H](OC2CC[C@@]3(C=O)C4CC[C@]5(C)C(C6=CC(=O)OC6)CC[C@@]5(O)C4CC[C@@H]3C2)C1O (stereo not given in full),inactive
2,Cc1cccc([N+](=O)[O-])c1,inactive
3,O=C(CC[N+](=O)[O-])OCC1OC(O)C(OC(=O)CC[N+](=O)[O-])[C@@H](OC(=O)CC[N+](=O)[O-])C1OC(=O)CC[N+](=O)[O-] (stereo not given in full),inactive
4,COC1=CC23CCCN2CCc2cc4c(cc2C3C1O)OCO4 (stereo not given),31.6 µM (active)
5,CNC(=O)Oc1ccccc1OC(C)C,inactive
6,COC1=CC(=O)O[C@@H](/C=C/c2ccc3c(c2)OCO3)C1,2.51 µM (active)
7,C[C@@]12CC(c3ccoc3)OC(=O)C1CC[C@@]1(C)C2C2C=C[C@@]1(O)C(=O)O2 (stereo not given in full),inactive
8,S=C=NCc1ccccc1,25.1 µM (active)
9,O=C(Cl)/C=C/C(=O)Cl,inactive
10,Clc1nc(Cl)nc(Nc2ccccc2Cl)n1,inactive
11,CC(=O)O.CC(=O)O.[Cd],inactive
12,CC(=O)OC1CC(OC(C)=O)[C@]2(C)C(CC(OC(C)=O)[C@]3(C)C2CC[C@@]2(C)C(c4ccoc4)C[C@H]4O[C@]432)C1(C)C (stereo not given in full),inactive
13,CNC(=O)Oc1cccc2c1OC(C)(C)C2,inactive
14,C[C@]12CC[C@H]3[C@@H](CCC4=CC(=O)CC[C@@]43C)[C@@H]1CC[C@@H]2O,inactive
15,CCCCOC(=O)c1ccccc1C(=O)OCCCC,inactive
16,C[C@]12CC[C@H](O)C[C@@H]1CC[C@H]1[C@H]2CC[C@]2(C)C(=O)CC[C@@H]12,inactive
17,C=C1C/C(=C/C)C(=O)O[C@@H]2CCN3CC=C(COC(=O)[C@]1(C)O)[C@@H]23,15.8 µM (active)
18,COc1cc2c(c(OC)c1OC)-c1ccc(O)c(=O)cc1[C@@H](NC(C)=O)CC2,inactive
19,C[C@@]12CCC3C(CC[C@@H]4CC(O)CC[C@@]34C)C1CCC2O (stereo not given in full),inactive
20,C[N+]1(C)C2CC(OC(=O)C(CO)c3ccccc3)CC1C1OC12 (stereo not given),inactive

row,Structure (SMILES),Potency
1,COC1=CC2C3Cc4ccc(OC)c(O)c4[C@]2(CCN3C)CC1=O (stereo not given in full),inactive
2,COc1cc2occc2c2oc(=O)ccc12,12.6 µM (active)
3,O=C1C(Cl)=C(Cl)C(=O)C(Cl)=C1Cl,2 µM (active)
4,NC(CO)Cc1ccccc1 (stereo not given),inactive
5,Clc1cc(Cl)c(-c2cc(Cl)c(Cl)cc2Cl)cc1Cl,inactive
6,O=C(Nc1ccccc1)N1CCC2(CC1)CCN(C(=O)Oc1ccccc1)CC2,inactive
7,C/C=C(/C)C(=O)OC1CC[C@]2(C)C3CCC4[C@]5(O)CC(O)[C@]6(O)C(CN7CC(C)CCC7[C@]6(C)O)[C@]5(O)C[C@@]42O[C@]13O (stereo not given in full),inactive
8,Cc1[nH]c2ccccc2c1CN(C)C,12.6 µM (active)
9,CCCC(=O)Cl,inactive
10,O=C=NC1CCCCC1,inactive
11,C=CC1CC=CCC1 (stereo not given),inactive
12,CC(=O)OC1CC[C@@]2(C)C3CC[C@]4(C)C(=O)CCC4C3CC[C@H]2C1 (stereo not given in full),inactive
13,C=CC(=O)OCC,inactive
14,ClC(Cl)=C(c1ccc(Cl)cc1)c1ccc(Cl)cc1,inactive and 7.94 µM (active)
15,CCC(C)C(=O)O[C@@H]1C[C@@]2(C)C(c3ccoc3)OC(=O)CC23OC2(C)O[C@@]14[C@@]1(C)C(CC(=O)OC)C5(C)CC1(O)C(O)(C5OC(=O)C1(C)OC1C)C(OC(C)=O)[C@@]34O2 (stereo not given in full),1 µM (active)
16,Nc1ccccc1Cl,inactive
17,ClC(Cl)=C(Cl)Cl,inactive
18,O=C(Nc1ccccc1)N1CC2(CCN(C(=O)Oc3ccccc3)CC2)C1,inactive
19,O=NN(CCO)CCO,inactive
20,CCNc1nc(Cl)nc(NC(C)C)n1,inactive

# Source: PubChem BioAssay (NCATS)
